This is a sample that favours compounds with a hit; in the whole collection about 3% have one here.
esBAF inh: Bmi1 luciferase reporter increase in mESCs, primary screen, esBAF inhibitor project, mouse ES cells, Bmi1 luciferase knock-in, single point; reporter increase, % at 12.5 µM; actives 2% (n = 350,000); AID 602393, 2012; 24 h; 100% = twice the neutral-well signal; in the data active = activation above about 40%; inconclusive = no clear call, values can overlap the other calls;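 also: 0% = median of the plate's neutral control wells and 100% = double that signal; a rise in the Bmi1 reporter signal indicates esBAF inhibition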
Statin myotox sup: suppressors of statin myotoxicity in C2C12 myotubes, primary screen, cell-based, single point, plate reader; AID 602340, 2012; rescue of ATP level, % at 7.49 µM; C2C12 myotubes + simvastatin, ATP luminescence, 48 h; scaled: DMSO 0, geranylgeraniol control 100; actives 0.78% (n = 330,000);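 active = mean ATP rescue above about 67%, or every replicate alone reaching that limit, limit read from the data, passing the limit was not always enough; inconclusive = no clear call, values can overlap the other calls; inactive = mean under the limit and some replicate under it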;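 also: myotubes were challenged with 10 µM simvastatin during compound exposure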
Wnt bcat act: Wnt/beta-catenin pathway activators, primary screen, cell-based, plate reader, single point | AID 743398, 2014 | actives 1.2% (n = 300,000) | Wnt/beta-catenin reporter cell assay, activator | activation, % at 9.35 µM; in the data active = activation above about 30%, passing the limit was not always enough; inconclusive = no clear call, values can overlap the other calls;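 also: 0% = neutral control wells and 100% = positive control wells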
MITF act: activators of MITF-driven TRPM1 promoter reporter, primary screen, cell-based, SK-MEL-5, luciferase, single point; SK-MEL-5 TRPM1-promoter luciferase, 24 h; % of positive control, neutral wells = 0; activation, % at 12.5 µM; actives 0.75% (n = 300,000);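 active = mean activation of at least 80% with every replicate also reaching 80%; inconclusive = mean reaches 80% but some replicate falls short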;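 also: 0% = neutral control wells and 100% = parthenolide positive control wells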
* marks the source's active call; other numbers are inactive results; u = inconclusive; x = no result shown; ! = not active in a repeat.

SMILES | esBAF inh | Statin myotox sup | Wnt bcat act | MITF act
COc1ccc(-c2[nH]ncc2CN2CCCO2)cc1F | x | x | 1 | -4
CCc1ccc(C(=O)CN2C(=O)NC3(CCCCCC3)C2=O)cc1 | 64* | -70 | 13 | 75
Nc1cnc(Nc2ccc(Br)cc2)nc1N | 53* | -5 | 2 | 72
c1ccc(Sc2cnc3ccccc3n2)cc1 | x | x | x | 70
CSCCC(NC(=O)OC(C)(C)C)C(=O)Oc1ccc2c(=O)c(-c3ccc4c(c3)OCCO4)coc2c1 (stereo unspecified) | -5 | 1 | 37* | x
COc1ccc(/C=C/C2=Nc3ccccc3NC(C)(C)C2)cc1OC | 44* | 2 | 40* | u
CCOc1cccc(C(=O)Nc2cccc(-c3nnc(-c4ccccc4)o3)c2)c1 | 43* | -81 | 6 | 27
COc1ccccc1C(=O)NC(=O)Nc1cccc(Cl)c1 | -2 | -2 | 43* | 46
O=C(Nc1nc2ccc(F)cc2s1)c1ccc(N2CCCC2=O)cc1 | 30 | 3 | 22 | 59
COc1ccc(-c2cnc3c(c2)C(=O)N([C@@H](C)CO)C[C@H](C)[C@@H](CN(C)S(=O)(=O)c2ccc(OC)cc2)O3)cc1 | x | -4 | x | x
COCC(=O)Nc1ccc2c(c1)C(=O)N(C)C[C@@H](OC)[C@@H](C)CN(C(=O)C1CCCC1)[C@@H](C)CO2 | -2 | -21 | x | x
CC(=O)C1=C(c2cccc([N+](=O)[O-])c2)N(C(C)=O)n2c(C)nnc2S1 | x | x | 75* | 0
Cc1cc(NC(=O)CSc2ccc3nnc(CCNS(=O)(=O)c4ccccc4)n3n2)no1 | 3 | 86* | -2 | -1
Cc1cc(N2CCOCC2)n2ncc(-c3ccccc3)c2n1 | -56 | 11 | x | -9
O=C(CSc1nnc(-c2ccccn2)o1)Nc1cccc(Cl)c1 | 65* | 2 | -2 | x
C=CCn1c(SCC(=O)NC2CCCC2)nc2scc(-c3ccco3)c2c1=O | 7 | 116* | -1 | 4
C[C@H]1CCCCO[C@@H](CN(C)S(=O)(=O)c2ccc(Cl)cc2)[C@@H](C)CN([C@@H](C)CO)C(=O)c2cc(NC(=O)NC3CCCCC3)ccc2O1 | -1 | x | x | x
Cc1cccc(C)c1NC(=O)c1c[nH]c2ccccc12 | 49* | 4 | 23 | 77
COc1ccc(C#Cc2cnc3c(c2)C(=O)N([C@H](C)CO)C[C@H](C)[C@@H](CN(C)C(=O)Nc2cccc(OC)c2)O3)cc1 | 0 | 112*! | -2 | x
C[C@H]1CN([C@@H](C)CO)S(=O)(=O)c2ccc(-c3cccc(C#N)c3)cc2O[C@@H]1CN(C)C(=O)Nc1cc(F)ccc1F | -1 | -20 | x | x
O=C(Oc1cc(-c2ccccc2)no1)c1ccc(F)cc1 | 0 | x | -4 | x
Cc1cc2c(c(=O)n1CCN(C)C)C(c1ccc(Br)cc1)C(C#N)=C(N)O2 (stereo unspecified) | 3 | -11 | x | 3
COc1ccc(Cc2nc(-c3cccnc3)no2)cc1OC | x | x | 1 | x
C[C@H]1CN([C@@H](C)CO)C(=O)Cc2cc(NC(=O)C3CCCCC3)ccc2O[C@@H]1CN(C)Cc1ccc(C(F)(F)F)cc1 | -3 | 48 | x | x
Cc1nc(C)c(-c2csc(Nc3ncccc3C)n2)s1 | 55* | -9 | 15 | 36
SMILES | esBAF inh | Statin myotox sup | Wnt bcat act | MITF act
O=C(c1ccco1)N1CCN(c2ncccn2)CC1 | 0 | -3 | 1 | x
COc1ccc(Nc2ccnc(Nc3ccc(OC)cc3)n2)cc1 | x | x | 48* | 25
CCN1[C@@H]2c3ccc(-c4cccc(F)c4)c(=O)n3C[C@H]1[C@H](CO)[C@H]2C(=O)N(C)C | -2 | 10 | x | x
CN(C)c1ccc(NC(=O)c2sc(SCC(=O)Nc3ccc(Br)cc3)nc2N)cc1 | x | x | x | 9
CN1CCCC1CCNc1ccc2c(=O)c3ccccc3oc2c1 (stereo unspecified) | 32 | 0 | 19 | 89*
O=c1cc(-c2ccccc2Cl)oc2c(Br)ccc(O)c12 | 83* | -23 | 13 | 50
Cc1ccc(OCC(=O)Nc2ccc(O)c(-c3nc4ccccc4o3)c2)cc1 | 54* | x | -9 | -45
C[C@@H]1CN([C@H](C)CO)C(=O)Cc2cc(NC(=O)CCCCCC(=O)Nc3ccccc3N)ccc2O[C@@H]1CN(C)Cc1ccc(C(F)(F)F)cc1 | -8 | -16 | x | x
COc1ccc(Cl)cc1C(=O)OCC(=O)NC1CCCC(C)C1C (stereo unspecified) | x | 9 | 3 | 1
COC(=O)c1ccc(N=NN2CCCCCC2)cc1 | x | x | 0 | 106*
C=CCn1c(N)c(C(=O)Nc2ccc(C)cc2)sc1=S | 51* | -22 | x | 71
O=C(Nc1ccc(NC(=O)C2CCCCC2)nc1)c1cccs1 | x | x | 55* | 53
COc1ccc(-c2nnc(-c3ccc(C)cc3)o2)cc1 | 24 | 4 | 35* | 54
CCSc1nsc(NC(=O)Nc2ccccc2Cl)n1 | 41* | -16 | 5 | x
CO[C@@H]1CN(C)C(=O)c2ccc(NC(=O)c3ccccc3F)cc2OC[C@H](C)N(CC2CCOCC2)C[C@@H]1C | -1 | -12 | x | x
c1ccc(-c2nc(NCC3CCCO3)c3oc4ccccc4c3n2)cc1 (stereo unspecified) | 1 | -17 | x | -8
C[C@@H]1CN([C@@H](C)CO)C(=O)Cc2cc(NC(=O)c3ccncc3)ccc2O[C@@H]1CN(C)C(=O)Nc1ccc(C(F)(F)F)cc1 | -2 | -4 | x | x
O=C(Oc1ccccc1/C=C\C(=O)c1cc2ccccc2o1)c1ccccc1 | x | x | 53* | 12
Clc1ccc(-c2nnc(C3CC3)o2)cc1 | 5 | 4 | 7 | 14
O=C(NC(=O)c1ccc(C(F)(F)F)cc1)Nc1ccc(-c2cnco2)cc1 | x | x | -2 | x
COc1ccc(OC(=O)c2cnn(-c3ccccc3)c2C)cc1 | 67* | 1 | x | 63
C[C@H]1CN([C@@H](C)CO)C(=O)c2cccc(NS(=O)(=O)c3cn(C)cn3)c2O[C@@H]1CN(C)C(=O)Nc1cccc2ccccc12 | 0 | -2 | x | x
Clc1cc(Cl)c2nc(N3CCCC3)sc2c1 | x | x | 36* | 29
COc1cccc(/C=N/Nc2ccc(C(=O)O)cc2)c1O | x | x | -23 | -104
CCOc1cccc(C(=O)NC2CCCCC2)c1 | 53* | -9 | -1 | 54
SMILES | esBAF inh | Statin myotox sup | Wnt bcat act | MITF act
CSc1nnc(NC(=O)c2cc3ccccc3oc2=O)s1 | 54* | -7 | -1 | x
CCOc1ccc(NC(=O)CSc2nccn2C)cc1 | u | 3 | 6 | 56
N/C(CS(=O)(=O)c1ccccn1)=N\OC(=O)c1ccccc1Cl | x | x | 54* | x
CCCn1ncc2c(Nc3ccc(C)c(C)c3)ncnc21 | 67* | -14 | 20 | 98*
CC(C)Oc1ccc(C(=O)Nc2nc3ccccc3[nH]2)cc1 | -89 | -238 | -4 | -81
COc1cccc(Oc2nnnn2-c2ccccc2)c1 | 58* | 6 | x | x
CC(C)Cn1cnc2c(SCc3ccccc3Cl)nc(N)nc21 | 55* | -6 | 1 | 26
Cc1noc(C)c1NC(=O)Nc1ccc2c(c1)CC(=O)N([C@H](C)CO)C[C@@H](C)[C@@H](CN(C)C(=O)NC(C)C)O2 | -2 | -1 | x | x

From PubChem BioAssay
